HCV inh: inhibitors of hepatitis C virus infection; Potency, µM (top dose mostly 41.8 µM), without a hit: at the top dose activity change, negative = inhibition, most hits filed as inhibitors; Huh7.5.1 HCVcc-Cre infection, luciferase reporter, 44 h; AID 651820; 340,000 compounds, 3.4% hits; active means well fitted inhibition curve with a large enough effect; inconclusive means small, poorly fitted or top-dose-only effect, or another doubt; inactive means no such curve, though single readings can be large or run the other way; further: potency means the concentration at half of the fitted maximal effect
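Cells seeded at 1,000/well and cultured 4 h, then compounds added followed by HCVcc-Cre virus (~0.5 moi). After 44 h further culture, luciferase substrate was added, plates held 15 min at room temperature, and luminescence read for 15 sec.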
MARV entry inh: blocks Marburg virus binding to or entry into cells; Marburg virus pseudotyped entry inhibition, cell reporter; Potency, µM (series often up to 37.8 µM), inactives show at the top dose activity change, negative = inhibition, most hits filed as inhibitors; 300,000 compounds, 1.8% hits; AID 540276; calls by dose curve; tested in HEK293 cells; further: potency means the concentration at half of the fitted maximal effect
FMDV inh: blocks foot and mouth disease virus. FMDV antiviral cell-based qHTS. Potency, µM (titrated, usually from 57.9 µM), for the others: at the highest dose activity change, negative = inhibition, most hits filed as inhibitors. 410,000 compounds, 1.2% hits. AID 1159524; calls by dose curve; tested in HEK293T cells; further: read-out not given here; potency means the concentration at half of the fitted maximal effect; nearly all actives have a fitted effect of over 45% in size
Lassa entry inh: inhibitors of Lassa virus binding or cell entry | Lassa virus pseudotype entry inhibition, cell reporter | AID 540256 | Potency, µM (series often up to 37.9 µM), for the others: at the top dose activity change, negative = inhibition, most hits filed as inhibitors | 300,000 compounds, 1.2% hits; calls by dose curve; tested in HEK293 cells; further: potency means the concentration at half of the fitted maximal effect; nearly all actives have a fitted effect of over 50% in size
HCMV inh: human cytomegalovirus inhibition; HFF cells, HCMV-luciferase reporter, 72 h; active compounds read low; activity change, negative = inhibition, % at 57.5 µM; 410,000 compounds, 4.5% hits; AID 1259415; in the data active means activity change below about -60%; inconclusive means no clear call, values can overlap the other calls; inactive means above about -39%
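After 16 h attachment at 37C, HFF cells received test compound and HCMV-luciferase (1 PFU/cell); reporter luminescence read 72 h later, data normalized against buffer-only and known inhibitor Salinomycin.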
The depositor's hits bear a star; ? = inconclusive; · = no result shown; + = active, no number; ! = not confirmed by another sample; [ ] = remark or other dose. Hits are enriched below; roughly 7.9% of the tested compounds scored in any of these assays. On the % scale 0 is the no-effect control and ±100 the full control effect.

SMILES	HCV inh	MARV entry inh	FMDV inh	Lassa entry inh	HCMV inh
Cc1[nH]c2ccccc2c1C(=O)COC(=O)c1ccccc1O	11µM*	3%	5%	-9%	10
CCOc1cc2[nH]c(=O)n(CCCC(=O)N3CCN(c4cccc(Cl)c4)CC3)c(=O)c2cc1OCC	·	·	?	-16%[46.1 µM]	-24
COc1ccc(OC)c(NC(=O)c2cc(-c3cc(C)c(C)cc3O)n[nH]2)c1	-11%	-7%	18%	?	?
CN1CCN(c2nc(-c3cccs3)cc(C(F)(F)F)n2)CC1	2.8µM*	?	-25%	-29%	-33
COc1ccc2[nH]cc(C(=O)CCl)c2c1	?	·	28µM*	·	-100*
COc1ccccc1-c1nc2ccccc2nc1-c1ccccc1	-19%	?	0%	?	-63*
CCCS(=O)(=O)c1c(S(=O)(=O)CCC)c2cc(C(C)(C)C)ccn2c1C(=O)c1ccccc1	·	?	?	?	-64*
CC1(C(=O)Nc2cnc3ccccc3c2)CCN1Cc1ccccc1Cl (stereo not drawn)	·	·	0%	·	-76*
COc1ccc(CCC(=O)NCc2ccc3c(c2)CCN3C(=O)c2cccc(C)c2)cc1	·	·	?	-8%[46.1 µM]	-72*
COc1ccc(CC(N)c2csc(NC(=O)C(c3ccccc3)c3ccccc3)n2)cc1 (stereo not drawn)	·	·	-27%	·	-65*
COc1cccc(-n2c(-c3ccco3)nc3c(cnn3-c3ccccc3C)c2=O)c1	·	?	14µM*	?	-33
CC(C)(C)c1ccccc1NC(=O)c1cc(-c2ccncc2)nc2ccccc12	11µM*	?	1%	-20%[46.1 µM]	15
Cn1c(NC[C@@H](O)c2ccccc2)nc2c1c(=O)n(Cc1ccc(Cl)cc1)c(=O)n2C	·	-7%	·	·	·
Cc1ccc(CN(Cc2ccco2)C(=O)COc2ccc(C)c(C)c2)cc1	·	?	-12%	?	37
O=S(=O)(/N=C(/NS(=O)(=O)c1ccccc1)c1ccccc1)c1ccccc1	-3%	-1%[46.1 µM]	6%	-10%	-106*
CCOc1cc(CNCCc2c[nH]c3ccccc23)cc(Cl)c1OCC	?	?	-3%	-19%	-63*
Cc1ccc(S(=O)(=O)n2nccc2-c2c(-c3ccc(Cl)cc3)noc2C)cc1	14µM*	?	-20%	?	-96*
COc1cc(-c2cc(C(=O)Nc3ccc(S(=O)(=O)NCc4ccco4)cc3)c3ccccc3n2)cc(OC)c1OC	0.28µM*	?	?	?	-63*
O=C(CCC(=O)Nc1ccc(Cl)cc1Cl)N/N=C/c1ccc([N+](=O)[O-])o1	?	?	-25%	?	-77*
CCCN1CNC(=S)N(c2ccccc2C)C1	11%	9%[46.1 µM]	12%	3%	?
Cc1oc(-c2ccc(Cl)cc2)nc1CN1CCCC(C(=O)NCc2cccnc2)C1 (stereo not drawn)	1µM*	-24%	?	-25%	-84*
COc1ccc(Cl)cc1NS(=O)(=O)c1cccc(C(=O)NC2CCN(Cc3ccccc3)CC2)c1	?	·	?	·	-13
Cc1ccc(N2CC(c3nnc(Cc4ccc(Cl)cc4)o3)CC2=O)cc1 (stereo not drawn)	·	-24%[46.1 µM]	5%	-1%[46.1 µM]	6
CCC(=O)Nc1nc2ccc([N+](=O)[O-])cc2s1	-4%	-2%[46.1 µM]	-14%	-11%[46.1 µM]	-60*
COc1ccc(C2=NOC(C(=O)NCc3ccc(F)cc3)C2)cc1OC (stereo not drawn)	?	?	-19%	0.82µM*	?
SMILES	HCV inh	MARV entry inh	FMDV inh	Lassa entry inh	HCMV inh
CCOc1ccc(NS(=O)(=O)c2cccc(C(=O)NCC3(N(C)C)CCCCC3)c2)cc1	?	11µM*	2%	?	-31
CCOc1ccc(NC(=S)N(CCc2c(C)[nH]c3ccccc23)Cc2ccco2)cc1	?	0%	-17%	2%	-13
CN=C(c1ccco1)n1c(=S)nc(-c2ccco2)n(C)c1=S	11µM*	-2%[46.1 µM]	7%	7%	73
COc1ccc(CCNCc2c(C(=O)O)c(C)n(Cc3cccc(Cl)c3)c2C)c(OC)c1OC	·	-1%[46.1 µM]	-15%	1%[46.1 µM]	?
CCCCOC(=O)Nc1nc2ccc([N+](=O)[O-])cc2s1	13%	?	8%	21%	-29
O=C(Cc1ccc(Br)cc1)Nc1cccc(-c2cn3c(n2)SCC3)c1	?	?	?	?	-71*
COc1ccc(-n2c(-c3ccco3)nc3c(cnn3-c3ccccc3C)c2=O)cc1	-6%	?	?	?	?
O=C(NCc1ccc2c(c1)CCN2C(=O)c1ccccc1)Nc1cccc(C(F)(F)F)c1	·	·	?	-1%[46.1 µM]	-97*
CN(C)c1ccc(C=Cc2ccnc3c(O)cccc23)cc1	·	·	0%	·	-99*
Cc1ccccc1OCc1ccc(-c2nc(C#N)c(NCc3cccnc3)o2)o1	·	-4%[46.1 µM]	?	-16%[46.1 µM]	?
COc1ccc(-n2ncc(Cl)c(Cl)c2=O)cc1	3.5µM*	?	8.9µM*	?	-101*
O=C(Nc1ccc(CN2CCOCC2)cc1)c1ccc(-c2ccc(Cl)cc2Cl)o1	?	?	?	-19%	-65*
c1ccc2c(c1)nc(-c1ccncc1)n2CCNc1nc(CN2CCCCC2)cs1	9%	·	-22%	·	-9
COC(=O)c1ccccc1NC(=O)c1ccc2c(c1)OCCO2	10µM*	2%[46.1 µM]	19%	-3%	45
CN(C)c1ccc(/C=C/c2nnnn2-c2ccccc2)cc1	-15%	?	15%	?	21
O=C(NC(=S)Nc1ccc(CN2CCOCC2)cc1)c1ccc(-c2ccc(Cl)cc2)o1	6%	·	?	·	-28
COc1ccc(CNC(=O)c2ccc(NC(=O)N3CCSc4ccccc43)cc2)cc1	·	6%[46.1 µM]	-18%	-4%[46.1 µM]	17
COc1ccc(-n2c(=O)c3c(c4cc(OC)ccc4n3C)n(CC(=O)NCC3CCCO3)c2=O)cc1 (stereo not drawn)	·	·	27%	5%[46.1 µM]	16
CC(C)CCNC(=O)C1CCN(C(=O)N2CCOc3ccc(Cl)cc32)CC1	·	·	-13%	?	-11
Cc1nc(C)n(CC(=O)N2CCOc3ccc(CN4CCN(C)C[C@@H]4c4ccccc4)cc3C2)n1	·	·	-15%	·	·
CN(C)S(=O)(=O)N1CCN(C(=O)N2CCOCC2)CC1	11%	-6%	·	0%	-101*
CC1CCN(CCCC(=O)c2ccc(F)cc2)CC1	·	·	-18%	·	·
Cc1cc(=O)oc2ccc(OCC(=O)N(Cc3ccc(F)cc3)Cc3ccco3)cc12	3.2µM*	?	20µM*	-25%	-16
O=C(Nc1ccc(S(=O)(=O)NCC2CCCO2)cc1)c1ccc(Cl)cc1[N+](=O)[O-] (stereo not drawn)	25µM*	?	25%	6%[46.1 µM]	1
Cc1ccc(-c2c[n+]3c(n2-c2ccccc2)SCC3)cc1	?	·	?	·	-73*
O=c1[nH]cnc2c1c(-c1ccccc1)cn2-c1ccccc1	-1%	·	-12%	·	-21
COc1ccc(NC(=O)c2cc(-c3ccc(C)o3)nc3ccccc23)cc1OC	?	?	-12%	-6%	79
COc1ccc(CCC(=O)NCc2ccc3c(c2)CCN3C(=O)c2ccccc2)cc1	·	·	-17%	9%[46.1 µM]	-36
COc1ccc(OC)c(N(CC(=O)NCc2ccccn2)S(C)(=O)=O)c1	17%	0%	30%	4%	12
